PubChem BioAssay (NCATS)
Inconclusive results are not listed. Activity calls are given as the source filed them. Unless noted, calls follow the shape of the dose curve; as a rule, active = well fitted inhibition curve with a large enough effect; inconclusive = small, poorly fitted or top-dose-only effect; inactive = flat fitted curve, though single readings scatter.

Columns and labels:
[1] = qHTS drug screen for cell cycle checkpoint inhibitors in PARPi-resistant BRCA-mutant ovarian cancer cell lines. (AID 1963452; calls by dose curve); conditions: PEO1/OlaR viability, CellTiter-Glo luminescence, 96 h, stronger effect = lower value
How it was run: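 PEO1, PEO4 and PEO1/OlaR ovarian cancer cells, 600 per well, exposed 96 h at 37C to a dilution series. Viability read by CellTiter-Glo luminescence, normalized to DMSO and empty wells; activity summarized as Z-AUC.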

[2] = qHTS for identification of novel therapeutic agents for treatment of microphthalmiaassociated transcription factor (MiT) renal cell carcinoma (RCC) (AID 1963991); conditions: CellTiter-Glo, 48 h, stronger effect = lower value
How it was run: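 Three TFE3-fusion RCC cell lines (UOK109, UOK124, UOK145), 500 cells/well, were exposed to the 1912-compound MIPE 4.0 library for 48 hours at 37 C. Viability was read by CellTiter-Glo luminescence, normalised to DMSO (100%) and empty wells (0%), with 11-concentration curve fits.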

[3] = qHTS profiling for inhibitors of Plasmodium falciparum proliferation (AID 504749); also: nearly all actives have a fitted effect of over 60% in size; also: potency is read from the fitted curve at half-maximal effect;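 as to activity, negative = inhibition: 0% = DMSO vehicle and full inhibition = artemisinin control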; conditions: P. falciparum in erythrocytes, SYBR Green DNA, 72 h
How it was run: (§1)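 Three-day growth assay of blood-stage parasites in erythrocytes (0.3% parasitemia, 2.5% hematocrit) at 37 C, 5% CO2, quantified by SYBR Green DNA staining after overnight detergent lysis.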

3D7 = assay: as above; conditions: P. falciparum in erythrocytes, SYBR Green DNA, 72 h; series mostly up to 28.7 µM
How it was run: as §1

7G8 = assay: as above; conditions: P. falciparum in erythrocytes, SYBR Green DNA, 72 h; series mostly up to 28.7 µM
How it was run: as §1

AA1029 = assay: as above; conditions: P. falciparum in erythrocytes, SYBR Green DNA, 72 h; series mostly up to 28.7 µM
How it was run: as §1

AS120 = assay: as above; conditions: P. falciparum in erythrocytes, SYBR Green DNA, 72 h; series mostly up to 28.7 µM
How it was run: as §1

ATS189 = assay: as above; conditions: P. falciparum in erythrocytes, SYBR Green DNA, 72 h; series mostly up to 28.7 µM
How it was run: as §1

ATS95 = assay: as above; conditions: P. falciparum in erythrocytes, SYBR Green DNA, 72 h; series mostly up to 28.7 µM
How it was run: as §1

C2A = assay: as above; conditions: P. falciparum in erythrocytes, SYBR Green DNA, 72 h; series mostly up to 28.7 µM
How it was run: as §1

CP185 = assay: as above; conditions: P. falciparum in erythrocytes, SYBR Green DNA, 72 h; series mostly up to 28.7 µM
How it was run: as §1

CP191 = assay: as above; conditions: P. falciparum in erythrocytes, SYBR Green DNA, 72 h; series mostly up to 28.7 µM
How it was run: as §1

CP192 = assay: as above; conditions: P. falciparum in erythrocytes, SYBR Green DNA, 72 h; series mostly up to 28.7 µM
How it was run: as §1

CP194 = assay: as above; conditions: P. falciparum in erythrocytes, SYBR Green DNA, 72 h; series mostly up to 28.7 µM
How it was run: as §1

CP201 = assay: as above; conditions: P. falciparum in erythrocytes, SYBR Green DNA, 72 h; series mostly up to 28.7 µM
How it was run: as §1

CP203 = assay: as above; conditions: P. falciparum in erythrocytes, SYBR Green DNA, 72 h; series mostly up to 28.7 µM
How it was run: as §1

CP211 = assay: as above; conditions: P. falciparum in erythrocytes, SYBR Green DNA, 72 h; series mostly up to 28.7 µM
How it was run: as §1

CP215 = assay: as above; conditions: P. falciparum in erythrocytes, SYBR Green DNA, 72 h; series mostly up to 28.7 µM
How it was run: as §1

CP217 = assay: as above; conditions: P. falciparum in erythrocytes, SYBR Green DNA, 72 h; series mostly up to 28.7 µM
How it was run: as §1

[4] = measured here: PEO1 parental Z-AUC
[5] = TFE3-RCC UOK109 viability, measured here: UOK109 Z-AUC
[6] = TFE3-RCC viability, measured here: UOK124 Z-AUC
[7] = TFE3-RCC viability, measured here: UOK145 Z-AUC
[8] = at 28.7 µM (top of the series), parasite line A
[9] = at 28.7 µM (top of the series), parasite line B

CC(C)(C#N)c1cc(Cn2cncn2)cc(C(C)(C)C#N)c1
0.487: z-score [2, 7]
inactive: Z-AUC [1] 1.1 | activity, negative = inhibition [3, 8] 5.33% | activity, negative = inhibition [3, 9] 14.1% | Potency (3D7) | Potency (7G8) | Potency (AA1029) | Potency (AS120) | Potency (ATS189) | Potency (ATS95) | Potency (C2A) | Potency (CP185) | Potency (CP191) | Potency (CP192) | Potency (CP194) | Potency (CP201) | Potency (CP203) | Potency (CP211) | Potency (CP215) | Potency (CP217)
1.39: Z-AUC [1, 4]
0.558: z-score [2, 5]
1.04: Z-AUC ([1]; measured here: PEO4 Z-AUC)
0.63: z-score [2, 6]

O=C(O)c1cc(=O)[nH]c(=O)[nH]1
1.07: z-score [2, 5]
-0.118: Z-AUC [1, 4]
0.79: z-score [2, 6]
inactive: Z-AUC [1] 0.444 | activity, negative = inhibition [3, 8] 24.2% | activity, negative = inhibition [3, 9] 6.15% | Potency (3D7) | Potency (AA1029) | Potency (AS120) | Potency (ATS189) | Potency (ATS95) | Potency (C2A) | Potency (CP185) | Potency (CP191) | Potency (CP194) | Potency (CP201) | Potency (CP203) | Potency (CP211) | Potency (CP215) | Potency (CP217)
1.38: z-score [2, 7]
-0.128: Z-AUC ([1]; measured here: PEO4 Z-AUC)

CC(N)C12CC3CC(CC(C3)C1)C2 (stereo unspecified)
0.722: Z-AUC ([1]; measured here: PEO4 Z-AUC)
0.00344: z-score [2, 5]
inactive: Z-AUC [1] 0.887 | activity, negative = inhibition [3, 8] 7.36% | activity, negative = inhibition [3, 9] -12% | Potency (C2A) | Potency (CP191) | Potency (CP201) | Potency (CP217)
0.503: z-score [2, 7]
0.571: Z-AUC [1, 4]
active: Potency (CP203) 12 µM
0.654: z-score [2, 6]

CN(C)CCc1c[nH]c2ccc(CS(=O)(=O)N3CCCC3)cc12
-0.684: z-score [2, 5]
1.04: Z-AUC ([1]; measured here: PEO4 Z-AUC)
0.603: z-score [2, 7]
1.58: Z-AUC [1, 4]
-0.106: z-score [2, 6]
inactive: Z-AUC [1] 1.7 | activity, negative = inhibition [3, 8] -2.84% | activity, negative = inhibition [3, 9] -4.67% | Potency (3D7) | Potency (7G8) | Potency (AA1029) | Potency (AS120) | Potency (ATS189) | Potency (ATS95) | Potency (C2A) | Potency (CP185) | Potency (CP191) | Potency (CP192) | Potency (CP194) | Potency (CP201) | Potency (CP203) | Potency (CP211) | Potency (CP215) | Potency (CP217)

CCn1cc(C(=O)O)c(=O)c2cc(F)c(N3CCNCC3)cc21
0.192: Z-AUC ([1]; measured here: PEO4 Z-AUC)
1.12: z-score [2, 5]
1.26: z-score [2, 7]
2.59: z-score [2, 6]
0.343: Z-AUC [1, 4]
inactive: Z-AUC [1] 0.488 | activity, negative = inhibition ([3]; at 12.8 µM (top of the series), parasite line A) -24.5% | activity, negative = inhibition ([3]; at 12.8 µM (top of the series), parasite line B) -18% | Potency (3D7) | Potency (7G8) | Potency (AA1029) | Potency (AS120) | Potency (ATS189) | Potency (ATS95) | Potency (C2A) | Potency (CP191) | Potency (CP192) | Potency (CP201) | Potency (CP203) | Potency (CP215) | Potency (CP217)

Cc1oc(=O)oc1CN1CCN(c2cc3c(cc2F)c(=O)c(C(=O)O)c2n3C(C)S2)CC1 (stereo unspecified)
-0.35: Z-AUC [1, 4]
inactive: Z-AUC [1] -0.572
0.77: z-score [2, 5]
0.785: z-score [2, 6]
0.456: z-score [2, 7]
active: Potency ([3]; parasite line A) 11.2 µM | Potency ([3]; parasite line B) 8.91 µM | Potency (3D7) 11.2 µM | Potency (7G8) 3.98 µM | Potency (AA1029) 6.31 µM | Potency (AS120) 11.2 µM | Potency (ATS189) 8.91 µM | Potency (ATS95) 12.6 µM | Potency (C2A) 10 µM | Potency (CP185) 10 µM | Potency (CP191) 12.6 µM | Potency (CP217) 11.2 µM
-0.652: Z-AUC ([1]; measured here: PEO4 Z-AUC)

O=P(O)(O)C(O)(Cc1cccnc1)P(=O)(O)O
0.537: z-score [2, 7]
0.503: Z-AUC [1, 4]
inactive: Z-AUC [1] 0.331 | activity, negative = inhibition [3, 8] 11.1% | activity, negative = inhibition [3, 9] 6.62% | Potency (3D7) | Potency (7G8) | Potency (AA1029) | Potency (AS120) | Potency (ATS189) | Potency (ATS95) | Potency (C2A) | Potency (CP185) | Potency (CP191) | Potency (CP192) | Potency (CP194) | Potency (CP201) | Potency (CP203) | Potency (CP211) | Potency (CP215) | Potency (CP217)
0.956: Z-AUC ([1]; measured here: PEO4 Z-AUC)
0.644: z-score [2, 6]
0.388: z-score [2, 5]

CCOCC(O)COc1ccc(NC(=O)CC[S+](C)C)cc1 (stereo unspecified)
1.15: Z-AUC ([1]; measured here: PEO4 Z-AUC)
0.104: z-score [2, 7]
0.296: z-score [2, 6]
0.893: Z-AUC [1, 4]
0.123: z-score [2, 5]
inactive: Z-AUC [1] 0.72 | activity, negative = inhibition [3, 8] 8.74% | activity, negative = inhibition [3, 9] 4.77% | Potency (3D7) | Potency (7G8) | Potency (AA1029) | Potency (AS120) | Potency (ATS189) | Potency (ATS95) | Potency (C2A) | Potency (CP185) | Potency (CP191) | Potency (CP192) | Potency (CP194) | Potency (CP201) | Potency (CP203) | Potency (CP211) | Potency (CP215) | Potency (CP217)

CCOc1cc(N)c(Cl)cc1C(=O)NCC1CN(Cc2ccc(F)cc2)CCO1 (stereo unspecified)
-0.211: z-score [2, 5]
1.17: Z-AUC [1, 4]
0.779: z-score [2, 6]
inactive: Z-AUC [1] 1.79
1.21: Z-AUC ([1]; measured here: PEO4 Z-AUC)
active: Potency ([3]; parasite line A) 2.51 µM | Potency ([3]; parasite line B) 11.2 µM | Potency (7G8) 11.2 µM | Potency (AA1029) 12.6 µM | Potency (AS120) 8.91 µM | Potency (ATS189) 5.01 µM | Potency (ATS95) 10 µM | Potency (C2A) 11.2 µM | Potency (CP185) 10 µM | Potency (CP191) 3.98 µM | Potency (CP194) 12 µM | Potency (CP211) 12 µM | Potency (CP215) 10.7 µM | Potency (CP217) 4.47 µM
0.352: z-score [2, 7]

COCCCOc1cc(C[C@@H](C[C@H](N)[C@@H](O)C[C@H](C(=O)NCC(C)(C)C(N)=O)C(C)C)C(C)C)ccc1OC
1.4: z-score [2, 7]
0.318: z-score [2, 6]
1.51: Z-AUC ([1]; measured here: PEO4 Z-AUC)
1.1: z-score [2, 5]
1.52: Z-AUC [1, 4]
inactive: Z-AUC [1] 1.16
